Results filed as inconclusive are left out. The source made the active and inactive calls. Unless noted, calls come from the whole dose curve; as a rule, active = well fitted curve in the direction sought with a large enough effect in the repeat runs; inconclusive = weak or mixed curves; inactive = no such curve, though single readings can be large; an effect the other way counts as inactive or inconclusive.
Columns and labels:
[1] = qHTS assay for small molecules that induce genotoxicity in human embryonic kidney cells expressing luciferase-tagged ATAD5 (AID 651632); note: nearly all actives have a fitted effect of over 15% in size
Summary of the method: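 Luminescence read-out: after 16 hr compound exposure at 37C, ATAD5-luciferase HEK293T cells received Amplite, 30 min RT, then CCD imaging. A rise in signal marks genotoxic stress.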

[2] = qHTS assay for small molecule agonists of the p53 signaling pathway - cell viability (AID 651633; calls by dose curve; note: series mostly up to about 83 µM; nearly all actives have a fitted effect of over 30% in size)
Summary of the method: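 p53RE-bla cells, seeded at 4,000 per well and rested 5 h at 37 C/5% CO2, received compounds in DMSO for 16 h at 37 C. CellTiter-Glo was then added, and luminescence was read after 30 min at room temperature to gauge cytotoxicity.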

[3] = qHTS assay for small molecules that induce genotoxicity in human embryonic kidney cells expressing luciferase-tagged ATAD5 - cell viability (AID 651634; calls by dose curve; note: nearly all actives have a fitted effect of over 25% in size)
Summary of the method: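 HEK293T ATAD5-luc cells, 2,000/well; compound 15.5 hr, 37C/5% CO2; CellTiter-Fluor 30 min, 37C; fluorescence read.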

[4] = qHTS assay for small molecule disruptors of the mitochondrial membrane potential - cell viability (AID 720634; calls by dose curve;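 note: human HepG2 liver cancer cells; series mostly up to about 83 µM; nearly all actives have a fitted effect of over 20% in size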)
Summary of the method: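 Luminescence from CellTiter-Glo (ATP content) gave viability in HepG2 cells, read in the same wells as the MMP dye assay after 1 hr compound exposure at 37 C.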

[5] = qHTS assay for small molecule disruptors of the mitochondrial membrane potential (AID 720635); note: potency is the fitted concentration of half-maximal effect
Summary of the method: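 HepG2 cells (2,000/well) attached overnight at 37C, then took compound for 1 hr at 37C, 5% CO2. Mito-MPS dye was added for 30 min; fluorescence was read at 490/535 nm (monomers) and 540/590 nm (aggregates).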

[6] = qHTS assay to test for compound auto fluorescence at 590 nm (red) in HepG2 cells (AID 720674)
Summary of the method: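 Compound auto-fluorescence is scored relative to Rose Bengal sodium, measured at 540/590 nm in live HepG2 cultures after 1 hr compound contact (37 C, 5% CO2).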

[7] = qHTS assay to test for compound auto fluorescence at 535 nm (green) in HepG2 cells (AID 720675)
[8] = qHTS assay to test for compound auto fluorescence at 460 nm (blue) in HEK293 cells (AID 720678)
Summary of the method: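 Intrinsic compound fluorescence is recorded in live HEK293 cultures after overnight incubation at 37C, 5% CO2, using excitation 405 nm and emission 460 nm. Values are referenced to triamterene.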

[9] = qHTS assay to test for compound auto fluorescence at 590 nm (red) in HEK293 cells (AID 720679)
Summary of the method: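 Red autofluorescence, HEK293 cells: 2,000 cells/well; attach 4-5 hr 37C; add 23 nL cpd or DMSO; incubate o/n 37C 5% CO2; read Ex540/Em590; Rose Bengal sodium reference.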

[10] = qHTS assay to test for compound auto fluorescence at 535 nm (green) in HEK293 cells (AID 720680)
[11] = qHTS assay to test for compound auto fluorescence at 460 nm (blue) in HEK293 cell free culture (AID 720681)
Summary of the method: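 Test compounds were pinned into cell-free culture medium (DMEM with 10% FBS) and fluorescence was read directly at Ex/Em 405/460 nm. Signals were expressed as fluorescence equivalents of triamterene, with DMSO vehicle as control.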

[12] = qHTS assay to test for compound auto fluorescence at 535 nm (green) in HEK293 cell free culture (AID 720682)
Summary of the method: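 DMEM + 10% FBS, cell-free; cpd or DMSO pinned in; Ex485/Em535 read; output as fluorescein-equivalent signal.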

[13] = qHTS assay to test for compound auto fluorescence at 590 nm (red) in HEK293 cell free culture (AID 720683)
Summary of the method: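 Tox21 10K library compounds were pinned into cell-free DMEM with 10% FBS and fluorescence was read at excitation 540 nm. Activity is expressed as Rose Bengal sodium equivalency.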

[14] = qHTS assay to test for compound auto fluorescence at 590 nm (red) in HepG2 cell free culture (AID 720684)
Summary of the method: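 Ex 540 / Em 590 nm read of compound in cell-free MEM (10% FBS). Rose Bengal sodium reference.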

[15] = qHTS assay to test for compound auto fluorescence at 460 nm (blue) in HepG2 cell free culture (AID 720685)
Summary of the method: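 Cell-free plates of MEM plus 10% FBS received 23 nL compound or DMSO vehicle; blue-channel (405/460 nm) intensity scored against triamterene as reference fluorophore.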

[16] = qHTS assay to test for compound auto fluorescence at 535 nm (green) in HepG2 cell free culture (AID 720686)
[17] = qHTS assay for small molecule agonists of the p53 signaling pathway (AID 651631; calls by dose curve; note: nearly all actives have a fitted effect of over 15% in size)
Summary of the method: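 Testing took place in human colorectal HCT-116 cells with stable p53RE-driven beta-lactamase. After 16 h of compound exposure at 37 °C, a FRET substrate was added and fluorescence recorded 2 h later.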

[18] = qHTS assay to test for compound auto fluorescence at 460 nm (blue) in HepG2 cells (AID 720687)
Summary of the method: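 Cells (2,000/well in MEM with 10% FBS) attached overnight at 37 C, then were exposed to compound or DMSO for 1 hr at 37 C, 5% CO2. Fluorescence read at Ex/Em 405/460 nm, expressed as triamterene-equivalent signal.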

[19] = target: Glucocorticoid receptor (Homo sapiens) (UniProt P04150); assay: qHTS assay to identify small molecule agonists of the glucocorticoid receptor (GR) signaling pathway (AID 720691; active = well fitted activation curve with a large enough effect in the signal ratio in the repeat runs, not every such curve was filed as active; the % refers to the signal ratio)
Summary of the method: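 HeLa GR-bla reporter line; cells pre-incubated 4 h, compound in DMSO 18 h at 37 C; LiveBLAzer B/G FRET substrate 2 h RT; fluorescence intensity read-out.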

[20] = target: Glucocorticoid receptor (Homo sapiens) (UniProt P04150); assay: qHTS assay to identify small molecule antagonists of the glucocorticoid receptor (GR) signaling pathway (AID 720692; active = well fitted inhibition curve with a large enough effect in the signal ratio in the repeat runs, not every such curve was filed as active; the % refers to the signal ratio)
Summary of the method: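 Read-out: beta-lactamase FRET substrate fluorescence, 2 h at room temperature, in HeLa cells stably carrying a GRE-driven bla reporter. Compounds were co-incubated with 5 nM dexamethasone agonist (final) for 18 h at 37 C.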
% is set by controls: 0 for no effect and ±100 for the full control effect.

Glucocorticoid receptor (Homo sapiens), sequence (P04150 whole entry, looked up): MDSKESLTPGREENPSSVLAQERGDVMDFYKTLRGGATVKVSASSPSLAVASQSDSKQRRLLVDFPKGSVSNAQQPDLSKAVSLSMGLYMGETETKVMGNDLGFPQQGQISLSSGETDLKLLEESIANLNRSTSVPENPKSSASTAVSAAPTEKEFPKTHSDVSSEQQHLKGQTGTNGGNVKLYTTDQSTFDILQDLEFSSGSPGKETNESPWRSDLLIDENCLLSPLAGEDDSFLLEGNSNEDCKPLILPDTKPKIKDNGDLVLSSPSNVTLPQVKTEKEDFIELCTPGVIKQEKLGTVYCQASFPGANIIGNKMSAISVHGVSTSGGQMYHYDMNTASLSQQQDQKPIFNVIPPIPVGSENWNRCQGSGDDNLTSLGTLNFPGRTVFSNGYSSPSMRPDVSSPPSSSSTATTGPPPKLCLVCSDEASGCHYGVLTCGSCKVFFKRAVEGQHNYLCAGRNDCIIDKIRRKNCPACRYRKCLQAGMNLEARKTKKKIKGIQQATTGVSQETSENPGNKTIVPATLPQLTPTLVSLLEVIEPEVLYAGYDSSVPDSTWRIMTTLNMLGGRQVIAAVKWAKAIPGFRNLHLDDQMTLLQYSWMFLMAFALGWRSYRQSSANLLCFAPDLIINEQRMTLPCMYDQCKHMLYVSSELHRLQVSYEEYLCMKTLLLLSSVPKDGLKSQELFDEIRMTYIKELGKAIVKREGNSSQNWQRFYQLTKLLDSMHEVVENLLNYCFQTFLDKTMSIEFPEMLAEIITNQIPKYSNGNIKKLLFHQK

CC(C)(CO)[C@@H](O)C(=O)NCCCO
inactive: outcome [1] | outcome [2] | Potency [3] | outcome [4] | Potency [5] | outcome [6] | outcome [7] | outcome [8] | outcome [9] | outcome [10] | outcome [11] | outcome [12] | outcome [13] | outcome [14] | outcome [15] | outcome [16]

CN(C)CCCNCCC#N
inactive: outcome [17] | outcome [1] | outcome [2] | Potency [3] | outcome [6] | outcome [7] | outcome [8] | outcome [9] | outcome [10] | outcome [12] | outcome [13] | outcome [15] | outcome [16] | outcome [18]

CCN(Cc1cccc(S(=O)(=O)O)c1)c1ccccc1
inactive: outcome [17] | outcome [1] | outcome [2] | outcome [8] | outcome [9] | outcome [10] | outcome [11] | outcome [12] | outcome [13] | outcome [14] | outcome [15] | outcome [16] | outcome [18] | Potency [19] | outcome [20]

C=C(C)C(=O)OC
inactive: outcome [17] | outcome [2] | Potency [3] | outcome [4] | outcome [6] | outcome [7] | outcome [8] | outcome [9] | outcome [10] | outcome [12] | outcome [13] | outcome [14] | outcome [15] | outcome [16] | outcome [18] | Potency [19]

CN(C)CCOCCN(C)CCO
inactive: outcome [17] | outcome [1] | outcome [2] | outcome [6] | outcome [9] | outcome [10] | outcome [11] | outcome [12] | outcome [13] | outcome [14] | outcome [15] | outcome [16] | outcome [18] | Potency [19]

Nc1ccnc(=O)[nH]1
inactive: outcome [17] | outcome [1] | outcome [2] | outcome [4] | outcome [8] | outcome [9] | outcome [10] | outcome [11] | outcome [12] | outcome [13] | outcome [14] | outcome [16] | outcome [18] | Potency [19] | outcome [20]

CCS(=O)(=O)CCn1c([N+](=O)[O-])cnc1C
inactive: outcome [17] | outcome [1] | outcome [2] | outcome [4] | fluorescence, relative to Rose Bengal [6] 0.187% [at 18.6 µM] | fluorescence, % of fluorescein control [7] -0.217% [at 18.6 µM] | fluorescence, % of triamterene [8] -0.271% [at 18.6 µM] | fluorescence, % of fluorescent control [9] 0.0006% [at 18.6 µM] | fluorescence, % of fluorescein [10] 0.101% [at 18.6 µM] | fluorescence, % of fluorescent control [11] 0.0677% [at 18.6 µM] | activity change [12] 0.0328% [at 18.6 µM] | fluorescence, % of fluorescent control [13] -0.106% [at 18.6 µM] | fluorescence, % of fluorescent control [15] 0.0838% [at 18.6 µM] | fluorescence, % of fluorescein control [16] -0.0978% [at 18.6 µM] | fluorescence, % of fluorescent control [18] 0.0125% [at 18.6 µM]

O=C1NC2NC(=O)NC2N1 (stereo not given)
inactive: outcome [1] | outcome [2] | Potency [3] | outcome [4] | Potency [5] | outcome [6] | outcome [7] | outcome [8] | outcome [9] | outcome [10] | outcome [11] | outcome [12] | outcome [13] | outcome [14] | outcome [15] | outcome [16]

F[Si-2](F)(F)(F)(F)F
inactive: outcome [17] | outcome [1] | outcome [2] | outcome [6] | outcome [7] | outcome [9] | outcome [10] | outcome [11] | outcome [12] | outcome [13] | outcome [14] | outcome [15] | outcome [16] | outcome [18] | Potency [19] | outcome [20]

CCCCCC1CCCC(=O)O1 (stereo not given)
inactive: outcome [17] | outcome [1] | outcome [2] | Potency [3] | outcome [6] | outcome [8] | outcome [9] | outcome [10] | outcome [11] | outcome [12] | outcome [13] | outcome [14] | outcome [15] | outcome [16] | outcome [18] | Potency [19]

C=CCCCCCCCCCCC
inactive: activation [17] -4.17% [at 8.3 µM] | activation [1] 1.83% [at 8.08 µM] | activity change, negative = cytotoxicity [2] 6.07% [at 8.08 µM] | activity, negative = cytotoxicity [3] -5.67% [at 8.08 µM] | fluorescence, relative to Rose Bengal [6] 0.0415% [at 3.72 µM] | fluorescence, % of fluorescein control [7] 0.103% [at 3.72 µM] | fluorescence, % of triamterene [8] -0.171% [at 3.72 µM] | fluorescence, % of fluorescent control [9] -0.0532% [at 3.72 µM] | fluorescence, % of fluorescein [10] 0.0165% [at 3.72 µM] | activity change [12] 0.0052% [at 3.72 µM] | fluorescence, % of fluorescent control [13] -0.0144% [at 3.72 µM] | fluorescence, % of Rose Bengal [14] 0.0242% [at 3.72 µM] | fluorescence, % of fluorescein control [16] 0.0296% [at 3.72 µM] | fluorescence, % of fluorescent control [18] -0.017% [at 3.72 µM] | activation [19] -0.645% [at 6.9 µM] | activity change, negative = inhibition [20] -6.37% [at 7.04 µM]

CC(C)COC(=O)CC(C(=O)OCC(C)C)S(=O)(=O)O (stereo not given)
inactive: outcome [17] | outcome [1] | outcome [2] | outcome [4] | outcome [7] | outcome [8] | outcome [9] | outcome [10] | outcome [11] | outcome [12] | outcome [13] | outcome [14] | outcome [15] | outcome [16] | outcome [18] | Potency [19] | outcome [20]

c1ccc(CNc2ncnc3nc[nH]c23)cc1
inactive: outcome [17] | outcome [2] | Potency [3] | outcome [4] | outcome [6] | outcome [7] | outcome [8] | outcome [9] | outcome [10] | outcome [11] | outcome [12] | outcome [13] | outcome [14] | outcome [15] | outcome [16] | outcome [18] | Potency [19]
active: Potency [5] 54.5 µM

CCCCCCCCCCCCOC(C)=O
inactive: outcome [1] | outcome [2] | Potency [3] | outcome [4] | outcome [6] | outcome [7] | outcome [8] | outcome [9] | outcome [10] | outcome [11] | outcome [12] | outcome [13] | outcome [14] | outcome [15] | outcome [16] | outcome [18]
